Active and inactive are the calls of the source. The call rests on the fitted dose curve; in most records, active means well fitted curve in the direction sought with a large enough effect in the repeat runs; inconclusive means weak or mixed curves; inactive means flat fitted curve, though single readings scatter.
Experiment: qHTS assay to test for compound auto fluorescence at 460 nm (blue) in HEK293 cells (AID 720678)
Details: blue autofluorescence 405/460 nm; series mostly up to 91.3 µM
How it was run: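 HEK293 cells (2,000 per well, medium with 10% dialyzed FBS) attached for 4-5 hr at 37C, then received compound and stood overnight at 37C, 5% CO2. Blue fluorescence was read at Ex/Em 405/460 nm and expressed relative to triamterene.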

Structure (SMILES)	outcome
CC/C=C/CCCCCCCCCCOC(C)=O	inactive
Cc1ccc(Br)cc1	inactive
O=C(O)/C=C(\CC(=O)O)C(=O)O	inactive
C=CCON/C(CCC)=C1\C(=O)CC(C)(C)C(C(=O)OC)=C1O	inactive
CCOc1ccccc1OCCN[C@H](C)Cc1ccc(OC)c(S(N)(=O)=O)c1	inactive
CCCCCCCCCCCCCCBr	inactive
CCN1CCN(C(=O)N[C@@H](C(=O)N[C@@H]2C(=O)N3[C@@H]2SC(C)(C)[C@H]3C(=O)O)c2ccccc2)C(=O)C1=O	inactive
CCCCNCC	inactive
C[Si](C)(C)O[Si](O)(O)O	inactive
O=C(CCBr)N1CCN(C(=O)CCBr)CC1	inactive
Cc1ccccc1OCC(=O)O	inactive
C/C(=N\O)c1ccc(OCC(=O)N2CCCCC2)cc1	inactive
CC/C=C\CCCCCCCCCCOC(C)=O	inactive
COCc1nnc(-c2ccc[n+]([O-])c2)n1-c1c(Cl)c(Cl)cc2[nH]c(=O)c(=O)[nH]c12	inactive
CC1(C)S[C@@H]2[C@H](NC(=O)Cc3ccccc3)C(=O)N2[C@H]1C(=O)O (tested in a mixture with another compound)	inactive
CC1=C(O)C(=O)CO1	inactive
CC(C)C(C)C	inactive
O=C(O)Cc1c(Cl)ccc(Cl)c1Cl	inactive
CCC(=O)OCCOc1ccccc1	inactive
N=C(N)S(=O)O	inactive
CC(C)(C)C(=O)CCc1ccc(Cl)cc1	inactive
CC[C@@]1(c2ccccc2)NC(=O)N(C)C1=O	inactive
CCCCCCCCS(=O)(=O)O	inactive
